Screens (PubChem BioAssay)
SW480 rerep = A quantitative high throughput screen for small molecules that induce DNA re-replication in SW480 colon adenocarcinoma cells. SW480 DNA re-replication, Hoechst DNA content imaging, 48 h. actives 1.8% (n = 340,000). AID 624297, 2012. Potency, µM (highest dose often 46.1 µM), inactives show at the top dose re-replication activation, usual class: activators; further: potency means the concentration at half of the fitted maximal effect; % of control where 0% means no effect; nearly all actives have a fitted effect of over 55% in size
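Compounds, transferred as 23 nL by pin tool, were incubated with cells for 48 hr; DNA content per nucleus was then quantified by Hoechst staining and fluorescence plate imaging.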
KB-V1 cytotox = qHTS assay for MDR1-selective chemotherapeutics: Primary screen using the drug-selected MDR subline cells KB-V1 | Potency, µM (series often up to 46.1 µM), most hits filed as cytotoxic | actives 3.4% (n = 400,000) | KB-V1 MDR cells viability, CellTiter-Glo, 72 h; further: potency means the concentration at half of the fitted maximal effect; on the % scale 0 is the no-effect control and ±100 the full control effect; nearly all actives have a fitted effect of over 60% in size
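qHTS viability screen in drug-selected KB-V1 MDR cells: 72 h compound treatment at 37 degrees C, ATP luminescence end point.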
Giardia kill = Small Molecules that selectively kill Giardia lamblia: qHTS; Giardia lamblia trophozoite viability; activity change, % at 7.66 µM, hits read low; actives 0.15% (n = 340,000); in the data active means activity change below about -80%; inconclusive means between about -30% and that limit;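 further: parasites exposed to compound for two days anaerobically before the ATP read; on the % scale 0 is the no-effect control and ±100 the full control effect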
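Each well holds 100 Giardia trophozoites and compound. After two days (48 hrs) at 37 deg C in anaerobic conditions, ATP is quantified by luminescence.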
KB-3-1 cytotox = qHTS assay for MDR1-selective chemotherapeutics: Primary screen using the parental adenocarcinoma cell KB-3-1. actives 1.4% (n = 400,000). KB-3-1 viability, CellTiter-Glo ATP luminescence, 72 h. Potency, µM (series often up to 46.1 µM), actives largely listed as cytotoxic; further: potency means the concentration at half of the fitted maximal effect; on the % scale 0 is the no-effect control and ±100 the full control effect; nearly all actives have a fitted effect of over 60% in size
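Cells are dispensed, compounds pinned in, plates held at 37 °C for 72 h, then CellTiter-Glo is added and luminescence read after 10 minutes. Cell line: parental KB-3-1 in phenol-red-free DMEM, 10% FBS.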
S-ASM inh = Inhibitors of Secretory Acid Sphingomyelinase (S-ASM): qHTS; AID 504937, 2011; placental ASM, HMU-PC fluorogenic substrate, 60 min; actives 0.006% (n = 340,000); Potency, µM (doses to about 57.5 µM), without a hit: at the top dose activity change, negative = inhibition, most hits filed as inhibitors; Sphingomyelin phosphodiesterase (Homo sapiens), P17405; further: potency means the concentration at half of the fitted maximal effect
Target sequence (P17405 47-631 limits assumed): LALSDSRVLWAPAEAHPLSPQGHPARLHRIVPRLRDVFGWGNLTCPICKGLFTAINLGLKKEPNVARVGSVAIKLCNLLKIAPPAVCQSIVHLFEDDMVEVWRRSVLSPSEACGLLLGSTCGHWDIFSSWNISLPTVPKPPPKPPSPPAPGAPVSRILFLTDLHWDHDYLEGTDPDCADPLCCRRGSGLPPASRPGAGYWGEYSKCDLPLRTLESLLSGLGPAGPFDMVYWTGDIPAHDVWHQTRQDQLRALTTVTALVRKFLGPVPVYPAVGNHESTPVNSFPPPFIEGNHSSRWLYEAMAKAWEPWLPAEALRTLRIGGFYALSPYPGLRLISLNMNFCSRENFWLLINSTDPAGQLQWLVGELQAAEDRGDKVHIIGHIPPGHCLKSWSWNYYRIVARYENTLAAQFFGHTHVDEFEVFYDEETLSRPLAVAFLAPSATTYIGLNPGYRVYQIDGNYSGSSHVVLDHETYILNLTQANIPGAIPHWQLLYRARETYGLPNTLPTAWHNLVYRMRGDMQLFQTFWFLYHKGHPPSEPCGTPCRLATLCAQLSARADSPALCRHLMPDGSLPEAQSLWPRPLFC
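HMU-PC0 cleavage (9 uM final) by human placental ASM, 60 min at 37 °C following 10 min compound exposure at RT; stopped at pH 10, fluorescence Ex 386/Em 447 nm.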
MCF10A rerep = A quantitative high throughput screen for small molecules that induce DNA re-replication in MCF 10a normal breast cells. MCF 10A DNA re-replication, Hoechst nuclear intensity, 48 h. Potency, µM (series often up to 46.1 µM), without a hit: top-dose activity, positive = re-replication, hits mostly activators. actives 2.9% (n = 350,000). AID 624296, 2012; further: potency means the concentration at half of the fitted maximal effect; % of control where 0% means no effect; nearly all actives have a fitted effect of over 50% in size
Numbers without * were called inactive; i = inactive; ? = inconclusive; . = no result given; ! = repeats disagree; [ ] = dose if it differs, or a comment. Rows were chosen to be rich in hits. Some 6.9% of all compounds tested hit in one or more screens of this group. Unless noted, the call rests on the fitted dose curve; in most records, active means well fitted curve in the direction sought with a large enough effect; inconclusive means small, poorly fitted or top-dose-only effect, or another doubt; inactive means no such curve, though single readings can be large; an effect the other way counts as inactive or inconclusive.

SMILES	SW480 rerep	KB-V1 cytotox	Giardia kill	KB-3-1 cytotox	S-ASM inh	MCF10A rerep
Cc1ccc(/C=C/C(=O)Nc2cccc([S+](=O)([O-])Nc3ccccc3F)c2)cc1	.	?	.	i	.	.
CN(C)S(=O)(=O)N(CC(=O)Nc1ccc(C(F)(F)F)cc1)c1ccccc1	.	i	.	i	.	.
CC(SCc1ccccc1)C(=O)N/N=C/c1ccc2c(c1)OCO2 (centres undefined)	-4%	i	7	i	-4%	7%
Cc1c(C(=O)N/N=C/c2ccc(Cl)cc2)[nH]c2ccc(Cl)cc12	2.1µM*	?	-14	1µM*	-8%	?
COc1ccccc1C(=O)Nc1nnc(SCC(=O)Nc2ccc3c(c2)oc2ccccc23)s1	0%	18µM*	3	i	.	3%
CCC(C)NC(=O)c1cnn(-c2cccc(F)c2)c1-n1cccc1 (centres undefined)	.	?	.	i	.	.
Cc1ccc2[nH]c3c(=O)n(CC(=O)N(CCN(C)C)Cc4ccccc4)ncc3c2c1	.	i	.	i	.	.
COc1cccc(NC(=O)C(C)SCc2ccccc2)c1 (centres undefined)	2%[1.84 µM]	?	?	i	1%	-12%
CC(NC(=O)C(C)N1CCN(S(=O)(=O)c2ccccc2)CC1)c1ccccc1 (centres undefined)	1%	15µM*	-29	i	3%	0%
CCc1ccccc1NC(=O)CNC(=O)c1cccc(S(=O)(=O)N2CCN(Cc3ccccc3)CC2)c1	5%	16µM*	2	?	1%	8%
Cc1ccc(NC(=O)Cn2cc(S(=O)(=O)c3ccc(C)cc3)c(=O)c3cc4c(cc32)OCO4)cc1	.	i	.	i	.	.
COc1ccc(C(=O)NNC(=S)NC(=O)c2ccc(F)cc2)cc1Br	-22%	?	26	i	-1%	10%
S=c1nn[nH]c2ccccc12	7%	i	9	i	-1%	1%
COc1ccc(C(C)=O)cc1COc1ccccc1[N+](=O)[O-]	-2%	i	-4	i	-3%	0%
OC[C@H]1O[C@@H](c2nc(-c3ccccc3Br)no2)[C@H](O)[C@@H]1O	.	?	.	7.3µM*	.	.
COc1cc(C2C(C(=O)Nc3ccccc3)=C(C)Nc3nnnn32)cc(OC)c1OC (centres undefined)	.	i	.	i	.	.
O=[N+]([O-])c1ccc(Sc2ccccn2)nc1	-5%	?	8	i	1%	-2%
O=C(c1cccn2c(=O)c3ccccc3nc12)N1CCN(c2ccccn2)CC1	-17%	9.2µM*	-3	i	48%	-1%
CCCc1ccc(S(=O)(=O)N2CCC(c3nnc(-c4cccc(C)c4)o3)CC2)cc1	.	i	.	?	.	.
COc1cccc(C(=O)N/N=C/C(Br)=C/c2ccccc2)c1	?	3.7µM*	-7	?	-13%	8.2µM*
Cc1ccc(NC(=O)c2ccc3c(SCC(=O)O)c4c(nc3c2)CCCC4)c(Br)c1	13%	i	23	i	14%	?
O=C(CSc1ncc(CO)n1Cc1ccccc1)Nc1ccc(C(F)(F)F)cc1	.	?	.	i	.	.
CCNC(=O)c1cc2c(c(-c3cccc(-c4cccnc4)c3)n1)[C@H](CCO)N(S(C)(=O)=O)C2	.	?	.	2.9µM*	.	.
O=C(CN(Cc1cccs1)C(=O)CN1C(=O)COc2ccccc21)NCc1ccco1	-2%	13µM*	1	i	3%	-5%
CC(C)c1ccc(OCC(=O)NCC(c2ccc(Cl)cc2)N2CCOCC2)cc1 (centres undefined)	.	i	.	i	.	.
SMILES	SW480 rerep	KB-V1 cytotox	Giardia kill	KB-3-1 cytotox	S-ASM inh	MCF10A rerep
CN(C)c1ccc(N=Nc2nc3ccccc3n2C)cc1	?	?	4	i	-11%	-1%
Cc1ccc2[nH]c(=O)c(CN(CC3CCCO3)C(=S)NCc3ccco3)cc2c1 (centres undefined)	1%	i	-12	i	-3%	7%
O=c1c2cc(C(F)(F)F)ccc2sn1-c1ccccc1	.	21µM*	.	?	.	.
COc1ccc(CCNC(=O)c2cc3c(=O)n4cccc(C)c4nc3n(CCCN3CCOCC3)c2=N)cc1	2.6µM*	i	-2	i	149%	?
CN(C)c1ccc(C=Nc2cncc3ccccc23)cc1	.	i	.	?	.	.
Cc1ccc(SCC(=O)Nc2ccc(-c3nc4ccccc4[nH]3)cc2)cc1	8%	i	-1	i	.	13µM*
O=C(CSc1nnc(-c2ccco2)n1Cc1ccccc1)c1ccc(F)cc1	3%	9.2µM*	-11	i	-4%	9%
COc1ccc(-c2cn(-c3ccc(C)c(Cl)c3)c(=S)[nH]2)cc1OC	-1%	i	-11	16µM*	-2%	13%
Cc1ccc(-c2nc3n(n2)C(c2ccccc2C)C=C(c2ccc(Cl)cc2)N3)cc1 (centres undefined)	.	i	.	?	.	.
COc1cc(C(=O)Nc2ccccc2C(=O)Nc2ccccn2)cc(OC)c1OC	23µM*	6.5µM*	-1	8.2µM*	4%	?
COc1ccc([N+](=O)[O-])cc1Nc1c2ccccc2nc2ccccc12	?	i	17	?	-12%	2.9µM*
CCOC(=O)c1c(NC(=O)CSc2nncs2)sc(C)c1-c1ccccc1	8%	7.3µM*	-15	?	-3%	7.3µM*
CN(CC(=O)Nc1cccc(F)c1)C(=O)c1ccc(COc2ccccc2)o1	-2%	21µM*	-7	i	-1%	8%
CC(=O)c1c(C)[nH]c(C(=O)OCC(=O)NCc2ccc(Cl)cc2)c1C	-39%	i	23	?	-3%	?
COc1ccc(C(=O)c2cnc3ccccc3c2-c2ccccc2)cc1	?	18µM*	9	23µM*	-19%	18µM*
COC(=O)N/N=C/C1=C[N+](=O)c2ccccc2[N+]1=O	4%	.	.	.	.	1%
O=C1N=C(N2CCN(c3cccc4ccccc34)CC2)S/C1=C/c1cccs1	1%	i	-10	i	-14%	-21%
O=C1CC(C2CCCO2)C(=O)N1c1ccc(Cl)c(Cl)c1 (centres undefined)	-5%	?	-3	i	3%	1%
C[C@H](O)[C@@H]1CN2CCc3c([nH]c4ccc(-c5ccc6c(c5)OCO6)cc34)[C@@H]2C[C@@H]1N(C)C(=O)Nc1cc(Cl)cc(Cl)c1	.	?	.	13µM*	.	.
[N-]=[N+]=NC[C@H](Cc1ccccc1)N1CCN(Cc2ccccc2)CCC1=O	-10%	i	1	i	1%	10%
